DUSP3 inh: blocks the human dual specificity phosphatase VHR1. P51452. recombinant VHR phosphatase, colorimetric substrate read-out. inhibition, % at 20 µM. hit rate 0.7% among 50,000; in the data active = inhibition above about 60%
Target sequence (P51452 whole entry, looked up): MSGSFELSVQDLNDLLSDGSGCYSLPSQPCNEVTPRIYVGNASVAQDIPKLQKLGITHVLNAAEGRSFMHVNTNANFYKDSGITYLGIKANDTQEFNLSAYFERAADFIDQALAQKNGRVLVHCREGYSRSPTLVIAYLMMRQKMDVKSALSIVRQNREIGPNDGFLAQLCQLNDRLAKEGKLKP
Numbers without * were called inactive. This is one part of a sample in which hits are shown more often than they occur.

What do the screens show for `Cc1cc(C)cc(OCC(O)CNC(C)(C)C)c1` (configuration not stated)?
DUSP3 inh: -8

Results for O=C1c2ccccc2C(=O)N1CCCCN(C(=O)c1ccc(Br)cc1)c1ccc(F)cc1F ?
DUSP3 inh: -7

What do the screens show for `Cc1ccc(NCC(=O)N/N=C\c2ccc(OC(=O)c3ccccc3)cc2)cc1`?
DUSP3 inh: -10

How did O=C(COC(=O)c1ccccc1C(F)(F)F)c1ccc(Br)cc1 do in these assays?
DUSP3 inh: -20

How did C(=N\n1cnnc1)/c1cccc(OCCOc2ccccc2)c1 do in these assays?
DUSP3 inh: -25

How did CC1CCN(CCOCCOc2ccc(Br)cc2)CC1 do in these assays?
DUSP3 inh: 4

How did CCOc1cc(C(=S)N2CCOCC2)cc(Br)c1O do in these assays?
DUSP3 inh: -2

Results for CN1C(=O)/C(=C\c2cc(Cl)ccc2OCc2ccc(F)cc2)SC1=S ?
DUSP3 inh: -14

How did Cc1nc2ncccn2c1-c1csc(Nc2cccc(O)c2)n1 do in these assays?
DUSP3 inh: 61

How did COc1ccc(-n2cnc3cc(NC(C)=O)ccc32)cc1 do in these assays?
DUSP3 inh: 97*

Results for OCc1nc2ccccc2n1Cc1ccc2ccccc2c1 ?
DUSP3 inh: 14

Results for O=C1NC(=S)N(c2cccc(Cl)c2)C(=O)/C1=C/c1ccc(Cl)cc1 ?
DUSP3 inh: 17

How did CCOC(=O)C1=C(C)N=c2s/c(=C\c3ccco3)c(=O)n2C1/C=C/c1ccccc1 (configuration not stated) do in these assays?
DUSP3 inh: 2

How did C/C(=N\NC(=O)c1cc(-c2ccc3ccccc3c2)n[nH]1)c1cccc([N+](=O)[O-])c1 do in these assays?
DUSP3 inh: 5

How did O=C1NC(=S)N(c2ccccc2)C(=O)/C1=C/c1ccc(O)c(Cl)c1 do in these assays?
DUSP3 inh: -34

How did Cc1cc(C)cc(NC(=O)Cc2ccc([N+](=O)[O-])cc2)c1 do in these assays?
DUSP3 inh: 3

Results for Cc1ccc(-n2cc(/C=c3\sc4nc5cc(C)c(C)cc5n4c3=O)cn2)cc1C ?
DUSP3 inh: 3

Results for COc1ccccc1-n1cnc2cc(NC(=O)c3ccc(C)cc3)ccc21 ?
DUSP3 inh: -15

How did COc1ccc(Cl)cc1C(=O)Nc1nc(-c2ccc(C)cc2C)cs1 do in these assays?
DUSP3 inh: -7

What do the screens show for `CC1(C)OC(=O)C(=Cc2ccc(I)o2)C(=O)O1`?
DUSP3 inh: 87*

Results for C=CCOc1ccc(/C=C2/C(=O)NC(=S)N(CC=C)C2=O)cc1OCC ?
DUSP3 inh: 12

What do the screens show for `OCc1nc2ccccc2n1Cc1ccccc1F`?
DUSP3 inh: 116*

How did COc1nc(-c2ccccc2)c2cc(Cl)ccc2n1 do in these assays?
DUSP3 inh: 4

What do the screens show for `N/C(=N\OC(=O)c1ccc(I)cc1)c1ccc([N+](=O)[O-])cc1`?
DUSP3 inh: -6

Results for CCC(=O)N1c2ccccc2NC2=C(C(=O)CC(c3ccc(OC)cc3)C2)C1c1ccccc1 (configuration not stated) ?
DUSP3 inh: -6

How did COC(=O)c1ccccc1NC(=O)CN(c1ccc(Br)cc1)S(C)(=O)=O do in these assays?
DUSP3 inh: -34

Results for Cn1c(=O)c([N+](=O)[O-])c(N2CCN(c3ccccn3)CC2)c2ccccc21 ?
DUSP3 inh: 9

What do the screens show for `Cc1cc(Cl)ccc1OCC(=O)N1CCN(c2ccccc2)CC1`?
DUSP3 inh: 5

Results for CC(C)c1ccc(/C=C/C(=O)Nc2ccc(C(N)=O)cc2)cc1 ?
DUSP3 inh: -19

How did c1ccc(NCc2ccc3c(c2)OCO3)cc1 do in these assays?
DUSP3 inh: 7

What do the screens show for `COc1ccc(OCC(=O)Nc2ccc(Br)cc2C(=O)c2ccccc2)cc1`?
DUSP3 inh: -1

Results for O=C(O)C(Cc1ccccc1)N1C(=O)/C(=C/c2ccc(F)cc2)SC1=S (configuration not stated) ?
DUSP3 inh: -39

What do the screens show for `COc1cccc(NC(=O)c2cc(-c3ccc(OC)c(OC)c3)nc3ccccc23)c1`?
DUSP3 inh: 8

How did Cc1ccc(/C=C2\SC(=S)N(CC(=O)O)C2=O)o1 do in these assays?
DUSP3 inh: 27

What do the screens show for `COc1cc(NC(=O)c2cc3nc(-c4ccccc4)cc(C)n3n2)c(OC)cc1Cl`?
DUSP3 inh: 2

What do the screens show for `C=CCN1C(=O)/C(=C\c2ccccc2Cl)SC1=S`?
DUSP3 inh: 3

What do the screens show for `O=C1c2cccc3cccc(c23)C(=O)N1/N=C/c1ccc(Cl)cc1`?
DUSP3 inh: -7

Results for Cc1ccc(S(=O)(=O)N2CCN(C(=O)c3cccc(F)c3)CC2)cc1 ?
DUSP3 inh: 101*

What do the screens show for `COc1ccc(N2C(=O)/C(=C/c3ccc(-c4ccccc4[N+](=O)[O-])o3)C(=O)NC2=S)cc1`?
DUSP3 inh: 81*

Results for COc1ccc(NC(=O)N2CCOCC2)c(OC)c1 ?
DUSP3 inh: 1

What do the screens show for `CCc1ccc(/C=C2\C(=O)NN(c3ccccc3)C2=O)cc1`?
DUSP3 inh: -16

What do the screens show for `O=C1CC(N2CCC(Cc3ccccc3)CC2)C(=O)N1c1ccc(F)cc1` (configuration not stated)?
DUSP3 inh: -2

How did COc1ccc(C2CC(=O)Nc3c2cc(Br)c2ccccc32)c(OC)c1 (configuration not stated) do in these assays?
DUSP3 inh: 112*

What do the screens show for `Cc1cccc(C)c1-n1c(C)cc(/C=N/NC(=O)c2ccncc2)c1C`?
DUSP3 inh: 14

What do the screens show for `Cc1ccc(-n2c(C)cc(/C=N/NC(=O)c3ccncc3)c2C)cc1C`?
DUSP3 inh: 48

How did O=C(O)c1cccc2c1NC(c1ccc(Cl)cc1)C1CC=CC21 (configuration not stated) do in these assays?
DUSP3 inh: 86*

Results for O=C1NC(=O)C(=Cc2cc(Br)ccc2OCc2cccc3ccccc23)C(=O)N1 ?
DUSP3 inh: -3

What do the screens show for `O=C(O)c1cccc2c1NC(c1cccc3ccccc13)C1CC=CC21` (configuration not stated)?
DUSP3 inh: 23

Results for Cc1ccc(-n2c(C)cc(C=C3C(=O)NC(=S)NC3=O)c2C)cc1C ?
DUSP3 inh: 16

What do the screens show for `CC(C)c1ccc(/C=N/N=C2/NC(=O)C(Cc3ccccc3)S2)cc1` (configuration not stated)?
DUSP3 inh: 0

How did COc1ccc(C(=O)/C=C/c2ccc(/C=C/C(=O)c3ccc(OC)cc3)cc2)cc1 do in these assays?
DUSP3 inh: 4

How did O=C1NC(=S)N(c2ccc(F)cc2)C(=O)/C1=C/c1cc(Cl)c(O)c(Cl)c1 do in these assays?
DUSP3 inh: 78*

Results for Cc1ccc(-n2nc3cc(C)c(NC(=O)c4cc(Cl)ccc4Cl)cc3n2)cc1 ?
DUSP3 inh: -28

What do the screens show for `Cc1ccc(/C(N)=N/OC(=O)c2ccccc2Br)cc1`?
DUSP3 inh: -12

How did CC(=O)C1=C(Nc2ccccc2)CC(C)(O)C(C(C)=O)C1c1ccc(F)cc1 (configuration not stated) do in these assays?
DUSP3 inh: -16

What do the screens show for `C=CCOc1c(Cl)cc(/C=C2\C(=O)NC(=O)N(c3cc(C)cc(C)c3)C2=O)cc1OC`?
DUSP3 inh: -12

How did COc1ccc(OC)c2c1C(=O)c1ccccc1C2=O do in these assays?
DUSP3 inh: 94*

How did CCOc1ccc(N2C(=O)/C(=C/c3ccc(I)o3)C(=O)NC2=S)cc1 do in these assays?
DUSP3 inh: 85*

Screening results as filed in PubChem BioAssay.
